# Laboratory results published in ChEMBL document CHEMBL4513216, “Probing the Open Global Health Chemical Diversity Library for Multistage-Active Starting Points for Next-Generation Antimalarials” (ACS Infect Dis, 2020).
# The whole screen tested about 68,000 compounds, of which about 2,700 (4%) showed an effect of 50% or more. The sample holds strong results, similar compounds and a random draw of the others, so the mix is not that of the screen.
# System: Plasmodium berghei
# Assay: Screen against P. berghei liver stage (PbLuc), transformed with Luciferase, at 2uM
# Assay type: functional, HepG2
# Conditions: tested at 2 uM
row,Structure (SMILES),INHIBITION [%]
1,CCc1cc(CN2CCCCC2c2ccc(F)cc2)on1 (stereo not drawn),-19.3
2,CC(C)c1nccn1CCCNC(=O)c1ccc(-c2cncnc2)nc1,27.84
3,CCc1nnc(SCC(=O)N2CCc3[nH]nc(C4CCC4)c3C2)o1,66.4
4,CC(C(=O)N1CCN(c2ccccc2)CC1)n1cc(Br)cn1 (stereo not drawn),-34.08
5,O=C(CC1CCCC1)N1C[C@@H]2C[C@@H]1CN2,30.4
6,Cc1ccc(S(=O)(=O)NC[C@H]2OC[C@@H](NCc3ccccc3)[C@@H]2O)cc1,75.87
7,CC(C)CC(NC(=O)c1cccs1)c1nc2cccnc2n1C (stereo not drawn),-19.86
8,CC(C)c1nccn1Cc1cc(C(=O)NCC(F)(F)F)n[nH]1,-7.52
9,CCCS(=O)(=O)c1ccc(N2CCN(Cc3ccccc3)CC2)nn1,27.54
10,O=C1CO[C@H]2CN(S(=O)(=O)c3ccccc3)C[C@H]2N1Cc1ccccc1,15.98
11,Cc1cc(NC(=O)CN2CCCC2c2noc(C3CC3)n2)n(C)n1 (stereo not drawn),-30.39
12,N#Cc1ccc(N2CCC3(CCC(=O)N3CCN3CCCC3)CC2)nc1,52.96
13,COc1ccccc1OC1(C(=O)O)CCN(c2nc(C)cnc2C)CC1,33.9
14,O=C(C1CCCO1)N1CCC2(CC1)COCCN(Cc1cccnc1)C2 (stereo not drawn),55.49
15,CC(C)Cn1cncc1CNC1CCSC1 (stereo not drawn),-18.33
16,NC(=O)C(NC(=O)CSCc1ccc(Cl)s1)c1ccccc1 (stereo not drawn),28.04
17,Cc1noc(C)c1CN1CCc2ncnc(-c3ccccc3)c2CC1,-20.87
18,COCC(=O)N1CC2(CCN(c3ccccc3)C2)C1,-31.82
19,O=C(NCc1cc(-c2ccccc2)no1)NCC1CCCO1 (stereo not drawn),-3.26
20,Cc1cc(-c2ccc(C(C)N3CCCCC3)cc2)cnc1N (stereo not drawn),69.99
21,C=C(C)CN(Cc1cccc(O)c1)C1CCC(O)CC1 (stereo not drawn),6.55

row,Structure (SMILES),INHIBITION [%]
1,O=C(O)[C@@H]1CN(C(=O)c2ccc(O)cc2)C[C@H]1c1cccc(F)c1,38.65
2,CC(C)n1cc(C(=O)N2CCC(n3cc(C(C)(C)C)nn3)CC2)cn1,22.39
3,Cc1cccc(CN2C[C@@H]3CN(C(=O)c4ccsc4)C[C@@H]3C2=O)n1,-23.78
4,COc1c(C2CCCN2Cc2noc(C)n2)c(C)nn1C (stereo not drawn),21.83
5,COCC1CN(Cc2ccc(C)o2)Cc2nnn(C)c21 (stereo not drawn),38.83
6,Cn1c(CC(=O)O)c(Sc2ccccc2)c2ccccc21,52.89
7,CN1CC2(CCCN(Cc3nnc(-c4ccco4)o3)CC2)OC1=O (stereo not drawn),16.82
8,CCC(CO)N(C/C(C)=C/c1ccco1)Cc1ccsc1 (stereo not drawn),5.85
9,CC(C)c1cc(C(=O)N2C[C@@H]3CC[C@H]2CN(Cc2cscn2)C3)no1,22.89
10,O=C1CC(c2ccccc2)c2c(n3ccsc3nc2=O)N1 (stereo not drawn),73.66
11,Cc1cc(NC(=O)CN2CCC(N(C)Cc3ncc(C)o3)C2)n(C)n1 (stereo not drawn),57.11
12,CCOc1ncccc1CNCc1c(C(C)C)nn(C)c1N(C)C,74.35
13,Cc1nc(N2CCN3CCCCC3C2)nc2cc(S(C)(=O)=O)ccc12 (stereo not drawn),-15.11
14,N#CCCN(CCC#N)C(=O)CN1CCCC1Cc1cccc(F)c1 (stereo not drawn),-43.03
15,Cc1cscc1-c1nc(C2CCOC2)no1 (stereo not drawn),10.22
16,O=C(N1CCCC1)N1CCC2(CC1)CN(c1cccnc1)C(=O)CO2,39.86
17,COCc1ccccc1NC(=O)NC(C)c1ccc(C)o1 (stereo not drawn),53.19
18,Cn1c2ccc(F)cc2c2ncn(CCN3CCOCC3)c(=O)c21,-2.5
19,CCn1ncc(C(=O)NCCc2nc(-c3ccc(C)cc3)n[nH]2)c1C,-0.21
20,CN(C)CCNC(=O)CCn1ncc2c(Cl)cccc21,19.92
21,COc1cc(C(C)NCc2c[nH]nc2C)ccc1OCCO (stereo not drawn),32.26

row,Structure (SMILES),INHIBITION [%]
1,CCc1ccsc1C(=O)N1CCN(CC(C)O)CC1 (stereo not drawn),-10.66
2,COc1ccc(S(=O)(=O)NCCn2cnc(C)cc2=O)cc1C,11.94
3,CC(C)(O)CSCCNC(=O)c1ccc(F)cc1Cl,58.69
4,Cn1nccc1C(=O)N1CCN(C(=O)C2CC2)[C@@H]2CS(=O)(=O)C[C@@H]21,17.73
5,O=C(c1ccc(NC2CC2)nc1)N1CCCC(n2ccnc2)C1 (stereo not drawn),-5.3
6,Cn1ccnc1CN1CCC2(CC(=O)N(c3ccccn3)C2)C1 (stereo not drawn),44.46
7,CC1CCCN(C(=O)CNC(=O)c2ccoc2)C1 (stereo not drawn),-13.92
8,O=C(C1CCCCO1)N1CCc2ncnc(NCCO)c2CC1 (stereo not drawn),57.89
9,CCc1ccc(C(=O)Nc2ccc(CC3CC(=O)NC3=O)cc2)s1 (stereo not drawn),-3.62
10,Cc1nc(C(C)C)sc1C(=O)N1CCN(C2CCSCC2)CC1,18.77
11,CC(Cn1cncn1)NCc1nncn1C1CCCCC1 (stereo not drawn),-28.93
12,Cc1ccc(N2CC3(COCCN(Cc4cccnc4)C3)OCC2=O)s1 (stereo not drawn),-5.44
13,N#Cc1cc(F)ccc1Cn1cncn1,-14.79
14,Cc1nn2cccnc2c1C(=O)N1CCCC(n2ccnc2)C1 (stereo not drawn),28.51
15,Cc1cc(Br)cnc1NCCN1CCC(N(C)C)CC1,64.9
16,CCCC(NC(=O)c1cc(C)ccc1O)c1nnn[nH]1 (stereo not drawn),-7.9
17,CN(Cc1ccc(F)cc1)CC1(O)CCN(C(=O)c2cccn2C)C1 (stereo not drawn),-12.09
18,CNC(=O)COc1cccc(CNC(=O)c2c(C)noc2C(C)C)c1,74.35
19,Cc1cccc(-c2ncc(CNC(C)CO)cn2)c1 (stereo not drawn),-53.16
20,CC(C)N1CC[C@H]2[C@H](C[C@@H](Cn3cccn3)N2c2nccs2)C1,34.42
21,CN(Cc1ccccc1)C(=O)[C@@H]1Cc2[nH]cnc2CN1C,4.59
